Source: PubChem BioAssay (several laboratories)
Shown are actives, neighbours in structure and some others; about 0.5% of the full set was active somewhere.
Tat export inh = inhibitors of E. coli Tat protein transport; inhibition, % at 10 µM; E. coli MC4100 TorA-mCherry Tat export, fluorescence; AID 488895; hit rate 0.036% among 340,000;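 active = mean replicate inhibition at least 50% and at least half of replicates individually reaching 50%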;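 note: exported cargo escapes ClpAP degradation while cytoplasmic cargo is degraded and loses fluorescence; 0% = median of neutral control wells and 100% = median of NaSCN control wells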
AddAB inh = less growth of phage-infected E. coli with AddAB. E. coli expressing H. pylori AddAB, absorbance growth. inhibition, % at 11.9 µM. hit rate 0.29% among 330,000. AID 435030; in the data active = inhibition above about 12%;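 note: 0% = vehicle wells of infected cells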
phage Ecoli inh = E. coli growth loss with phage present; inhibition, % at 11.9 µM; growth absorbance; hit rate 0.26% among 360,000; in the data active = inhibition above about 11%
E coli growth-1 = bacterial growth inhibition, counter-screen for AddAB inhibitors; E. coli V3065 growth, OD600 absorbance, 18 h; inhibition, % at 11.9 µM; hit rate 0.27% among 330,000;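 active = inhibition above the campaign's mean inhibition across all tested compounds plus 3 SD, cut at about 9.9% in these data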;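 note: uninfected addAB+ strain grown without phage in ampicillin broth; 0% = DMSO wells and 100% = ciprofloxacin 0.95 µg/ml wells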
E coli growth-2 = inhibitors of Escherichia coli growth; hit rate 0.21% among 330,000; OD600, 23 h; hits give low values; AID 1053175; OD600 absorbance (concentration not given with the values);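 active = OD600 absorbance below the run mean of sample wells minus 3.6 SD, in any replicate, cut at about 0.56 in these data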
AddAB conf = growth loss of T4-infected E. coli expressing H. pylori AddAB, confirmed. shares compounds with AddAB inh. hit rate 64% among 880. E. coli V3065 expressing H. pylori AddAB, T4 phage, OD; T4 phage with gene 2 nonsense mutations. inhibition, % at 11.9 µM. AID 488942;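 active = mean inhibition above a set limit taken from the earlier primary screen, cut at about 13% in these data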;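 note: higher means less bacterial growth since AddAB block lets phage replicate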
RecBCD counter = counter-screen: growth loss of RecBCD+ E. coli with mutant T4 phage; shares compounds with AddAB inh; inhibition, % at 11.9 µM; hit rate 73% among 880; E. coli V66 + mutant T4 phage, OD growth;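 active = mean inhibition above the mean of solvent-only control wells plus 3 SD, cut at about 4% in these data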;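 note: optical density read after an 18 h incubation at 37 °C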
Bact viability = counter-screen for AddAB inhibitors: inhibitors of bacterial viability; shares compounds with AddAB inh; absorbance (AddAB counterscreen); inhibition, % at 11.9 µM; hit rate 35% among 880; AID 488956; in the data active = inhibition above about 25%
RecBCD conf = growth loss of phage-infected V66 E. coli, RecBCD confirmation screen | shares compounds with phage Ecoli inh | E. coli V66 + T4 2- phage, growth OD | inhibition, % at 11.9 µM | hit rate 45% among 890;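 active = mean inhibition over triplicates exceeding the hit threshold derived in the original primary screen, cut at about 11% in these data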
Ecoli viability = inhibits E. coli viability, flagging RecBCD hits as nonselective | shares compounds with phage Ecoli inh | absorbance (OD) growth | inhibition, % at 11.9 µM | hit rate 29% among 890 | AID 651983; in the data active = inhibition above about 20%;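 note: E. coli strain V66 grown with compound alone and no phage infection; 0% = bacteria with DMSO vehicle only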
AddAB phage OD = growth loss of phage-infected AddAB E. coli, RecBCD counter-screen | E. coli expressing H. pylori AddAB + T4 phage, OD growth; gene 2 mutant T4, recBCD-deleted host | AID 651984 | shares compounds with phage Ecoli inh | hit rate 45% among 890 | inhibition, % at 11.9 µM;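 active = mean inhibition above the solvent-only control wells' mean plus 3 SD, cut at about 22% in these data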;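 note: higher means less bacterial growth from phage killing when AddAB is blocked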
An asterisk follows results filed as active; ! = not active in a repeat.

CC(C)C(=O)NC(c1ccc(Cl)cc1Cl)c1ccc2cccnc2c1O (centres undefined) was read as Tat export inh 3, AddAB inh 20*, phage Ecoli inh 19*, E coli growth-1 29*, E coli growth-2 0.65, AddAB conf 20*, RecBCD counter 20*, Bact viability 19, RecBCD conf 11*, Ecoli viability 13 and AddAB phage OD 22*.
CC1CN(C(C)CO)C(=O)c2cccc(N(C)C)c2OC1CN(C)Cc1ccncc1 (centres undefined) was read as E coli growth-2 0.62.
CC(=NNc1cc(C)c2cc(C)ccc2n1)c1ccccn1 was read as phage Ecoli inh 17*, RecBCD conf 1, Ecoli viability 1 and AddAB phage OD 3.
For CC(C(=O)OCC(=O)Nc1cc(S(=O)(=O)N2CCOCC2)ccc1Cl)N1C(=O)C2CCCCC2C1=O (centres undefined) the results were E coli growth-2 0.65.
`CCN1/C(=C/C(C)=C/c2sc3ccccc3[n+]2CC)Sc2ccccc21` gave Tat export inh inactive, AddAB inh 33*, phage Ecoli inh 14*!, E coli growth-1 38*, E coli growth-2 0.21*, AddAB conf 55*, RecBCD counter 20*, Bact viability 58*, RecBCD conf 23*, Ecoli viability 25* and AddAB phage OD 68*.
For O=C(CNc1ccccc1)N/N=C/c1ccc([N+](=O)[O-])o1 the results were Tat export inh 3, AddAB inh 17*, phage Ecoli inh 12*, E coli growth-1 16*, AddAB conf 84*, RecBCD counter 12*, Bact viability 28*, RecBCD conf 10, Ecoli viability 9 and AddAB phage OD 59*.
For CCOC1OC(C(=O)Nc2ccccc2)=CC(c2ccc(C(F)(F)F)cc2)C1CCCO (centres undefined) the results were E coli growth-2 0.68.
[N-]=[N+]=CC(=O)c1ccnc(C(=O)C=[N+]=[N-])c1 was read as Tat export inh 6, AddAB inh 31*, phage Ecoli inh 18*, E coli growth-1 38*, E coli growth-2 0.56*, AddAB conf 57*, RecBCD counter 22*, Bact viability 43*, RecBCD conf 20*, Ecoli viability 21* and AddAB phage OD 49*.
For CCN1C(=NCCOC)NC(CCc2ccccc2)C(C(=O)OC)C1C (centres undefined) the results were E coli growth-2 0.66.
`COCc1cc(=O)[nH]c(N=C(N)Nc2ccccc2C)n1` gave E coli growth-2 0.68.
Screening CCOC(=O)C1C2COc3ccc(C)cc3C2N2C(=O)c3cc(Cl)ccc3NC(=O)[C@@]12C (some centres undefined) returned E coli growth-2 0.7.
O=c1[nH]c(=O)n([C@H]2C[C@H](O)[C@@H](CO)O2)cc1F was read as Tat export inh 45, AddAB inh 100*, phage Ecoli inh 87*, E coli growth-1 84*, AddAB conf 81*, RecBCD counter 69*, Bact viability 77*, RecBCD conf 79*, Ecoli viability 79* and AddAB phage OD 91*.
`CCCCC(=O)NC(c1ccccc1)c1ccc2cccnc2c1O` (centres undefined) gave Tat export inh -9, AddAB inh 26*, phage Ecoli inh 24*, E coli growth-1 31*, AddAB conf 27*, RecBCD counter 25*, Bact viability 24, RecBCD conf 12*, Ecoli viability 16 and AddAB phage OD 29*.
For CC(Nc1c([N+](=O)[O-])c(=O)oc2ccccc12)C(Cl)c1ccccc1 (centres undefined) the results were Tat export inh -6, AddAB inh -2, phage Ecoli inh 3, E coli growth-1 2 and E coli growth-2 0.73.
CCC(ONc1ccccc1C(F)(F)F)(C(=O)NN(C)C)c1ccccc1 (centres undefined) was read as Tat export inh -10, AddAB inh 101*, phage Ecoli inh 17*, E coli growth-1 23*, E coli growth-2 0.5, AddAB conf 98*, RecBCD counter 14*, Bact viability 62*, RecBCD conf 11*, Ecoli viability 12 and AddAB phage OD 103*.
`C=CCc1cccc(/C=N/NC(=O)CCC(=O)Nc2ccc(F)cc2)c1O` gave Tat export inh 9, AddAB inh 13*, phage Ecoli inh 13*, E coli growth-1 11*, AddAB conf 14*, RecBCD counter 16*, Bact viability 13, RecBCD conf 10, Ecoli viability 10 and AddAB phage OD 8.
`CCC(=O)NC(c1ccc(OC)c(OC)c1)c1cc(Cl)c2cccnc2c1O` (centres undefined) gave Tat export inh -5, phage Ecoli inh 15*, E coli growth-2 0.65, RecBCD conf 6, Ecoli viability 9 and AddAB phage OD 15.
`O=C(Nc1ccccc1)Nc1ccc(Br)c(Cl)c1` gave Tat export inh -5, AddAB inh 7, phage Ecoli inh 12*, E coli growth-1 7, E coli growth-2 0.58, RecBCD conf 7, Ecoli viability 7 and AddAB phage OD 5.
For Fc1cccc(CCN2C(=S)NCC2CC2CCCCC2)c1 (centres undefined) the results were E coli growth-2 0.68.
CN1C(=O)C2C(C3CC3)N3C(=O)CN(CCO)C(=O)[C@@]3(Cc3ccccc3)C2C1=O (some centres undefined) was read as E coli growth-2 0.69.
